Experimental data reported in PubChem BioAssay (EPA / NIEHS).
Activity calls are given as the source filed them. Rule for the calls: active = hit-call score of the fitted dose curve at least 0.9, where 1 is the maximum; inactive = score below 0.9.

experiment: APR_HepG2_MicrotubuleCSK_24hr: Apredica 24-hour HepG2 Assay for Microtubule CSK Stabilty (AID 2282909); settings: HepG2 microtubule cytoskeleton imaging, actives raise or lower the signal
Method in brief: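 HepG2 cells were treated 24 hr with compound at 0.39–200 uM in duplicate (0.5% DMSO final), then fixed and permeabilized. Alpha-tubulin immunofluorescence was imaged by high-content microscopy, with bidirectional fitting against DMSO and taxol as positive control.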

**Q.** With OC1CCCCC1 as the molecule, how does the outcome read?
**A.** inactive

**Q.** Which outcome does the source give for CCC(=C(c1ccc(O)cc1)c1ccc(OCCN(C)C)cc1)c1ccccc1 here?
**A.** inactive

**Q.** For CCc1ccc(CCOc2ccc(CC3SC(=O)NC3=O)cc2)nc1 (stereo unspecified), which outcome is on record?
**A.** inactive

**Q.** With CC(C)(C)c1ccc(O)c(C(C)(C)C)c1 as the molecule, how does the outcome read?
**A.** inactive

**Q.** With Oc1cccc(O)c1 as the molecule, how does the outcome read?
**A.** inactive

**Q.** Which AC50 does the source give for CN1CCN(c2ccccc2/C=C2\SCCN(c3ccc(Cl)c(Cl)c3)C2=O)CC1 here?
**A.** 80.7 µM (active)

**Q.** With COC(=O)CCCCC(=O)OC as the molecule, how does the outcome read?
**A.** inactive

**Q.** With COc1cc(CCC(=O)CC(=O)CCc2ccc(O)c(OC)c2)ccc1O as the molecule, how does the outcome read?
**A.** inactive

**Q.** Which outcome does the source give for COCC(C)OCC(C)O (stereo unspecified) here?
**A.** inactive

**Q.** Which outcome does the source give for CCN(CC)CCNc1ccc(CNC=O)c2sc3ccc(OC)cc3c(=O)c12 here?
**A.** inactive

**Q.** Which outcome does the source give for Cc1oc(-c2ccccc2)nc1CCOc1ccc(C[C@H](Nc2ccccc2C(=O)c2ccccc2)C(=O)O)cc1 here?
**A.** inactive
